# ssDAF-12 act: S. stercoralis DAF-12 nuclear receptor activators, primary screen, cell-based, luminescence, HEK293, GRIP1 co-expression, lit1-tk-luc; activation, % at 6.8 µM; actives 1% (n = 370,000); HEK293 ssDAF-12/GRIP1 lit1-tk-luc reporter; % of 3 µM dafachronic acid response; Nuclear hormone receptor DAF-12 (Strongyloides stercoralis);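 active = activation above the mean over all tested compounds plus 3 SD, cut at about 0.9% in these data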;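 note: 0% = DMSO-only wells and 100% = 3 µM delta7-dafachronic acid wells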
# hgDAF12 agonist: H. glycines DAF-12 receptor agonists, primary screen, cell-based, luminescence, HEK293, GAL4 fusion, UAS-luciferase; activation, % at 6.8 µM; HEK293 GAL4-hgDAF12 UAS-luciferase reporter, agonist luminescence; normalized to butyrate control; AID 687014, 2013; actives 1.8% (n = 370,000); Nuclear hormone receptor DAF-12 (Heterodera glycines), GAL4 fusion;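 active = activation above a cutoff set at the mean of all screened compounds plus 3 SD, cut at about 10% in these data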;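 note: 0% = DMSO wells and 100% = sodium butyrate wells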
# SMARCA2 activ: SMARCA2 (BRM) function activators, primary screen, cell-based, luminescence, high throughput | activation, % at 9.1 µM | actives 1% (n = 370,000) | MG213 cells, MMTV-luciferase reporter, dexamethasone, overnight; in the data active = activation above about 7.8%;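 note: 0% = vehicle wells and 100% = reference activator wells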
# hcDAF-12 act: H. contortus DAF-12 nuclear receptor activators, primary screen, cell-based, luminescence, HEK293, lit1-tk-luc reporter | HEK293 hcDAF-12 lit1-tk-luc reporter; 0% DMSO, 100% Δ7-dafachronic acid | AID 652067, 2013 | actives 1.4% (n = 370,000) | activation, % at 6.8 µM;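 active = activation above the mean of all tested compounds plus 3 SD, cut at about 5.5% in these data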;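 note: 100% = response to 3 µM Δ7-dafachronic acid high control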
# DAX1 inh: DAX1 (NR0B1) inhibitors on StAR promoter, primary screen, cell-based, luminescence, SF-1 (NR5A1), full-length DAX-1. HEK293T StAR-luciferase reporter, SF-1/DAX-1 repression relief. inhibition, % at 6.8 µM. actives 1.1% (n = 370,000). AID 652010, 2013;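 active = inhibition above the mean over all tested compounds plus 3 SD, cut at about 3.6% in these data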;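 note: 0% = DAX-1 cells with DMSO and 100% = cells lacking DAX-1 with DMSO; higher inhibition means more luminescence from relief of DAX-1 repression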
# Active calls of the source: *; . = not tested or not shown. Only some compounds are listed: those with a hit (about 4.2% of all), similar ones and a draw of the others.
SMILES,ssDAF-12 act,hgDAF12 agonist,SMARCA2 activ,hcDAF-12 act,DAX1 inh
COc1cc(/C=N/n2cnnc2)ccc1OS(=O)(=O)c1ccccc1[N+](=O)[O-],-1,2,-3,-1,-1
O=C(NCCOc1ccc2ccccc2c1)c1cncc(Br)c1,-1,0,-5,-1,1
CCC(C(=O)NC(C)(C)C)n1c(-c2cccc(NC(C)=O)c2)nc2ccccc21 (stereo not drawn),-1,-3,-6,-2,0
O=C(O)c1cc(=O)c2ccccc2[nH]1,1.5*,5,1,6.4*,0
CC(C)(C)C1=CC(CC(N)=O)(C(C)(C)C)OC1=O (stereo not drawn),-1,0,1,-1,1
O=C(N/N=C/c1cn(-c2ccccc2)nc1-c1ccc2c(c1)OCCO2)c1ccncc1,-1,10*,2,-1,1
CCOc1ccccc1C(=O)Nc1ccc2nc(C)[nH]c(=O)c2c1,-1,2,-7,-2,-1
COc1ccc(CC(=O)Nc2sccc2C#N)cc1S(=O)(=O)N1CCOCC1,0,7,-3,6.0*,0
COc1ccc(C2C(C(=O)N3CCN(c4ccccc4Cl)CC3)CC(=O)N2c2ccc(OC)cc2)cc1 (stereo not drawn),-2,-1,-1,-3,-1
CCOC(=O)c1c(C)[nH]c(C(=O)OCc2ccccc2F)c1C,0,13*,7,6.3*,3
CN(C)S(=O)(=O)c1cccc(C(=O)NCCc2ccccc2)c1,0,9,6,6.0*,3.8*
Cc1ccc(CN2C(=O)c3ccccc3C2c2nnnn2-c2ccc3c(c2)OCCO3)cc1 (stereo not drawn),-1,2,3,-2,-2
CC1(c2nnnn2C2CCCCC2)CSCC(=O)N1CCc1ccc(O)cc1 (stereo not drawn),-1,3,1,-4,-1
COc1ccc(N2C(=O)c3n[nH]c(C(C)C)c3C2c2ccccc2)cc1 (stereo not drawn),-1,0,-1,-1,0
COC(=O)C(Sc1nc(C)cc(C)c1C#N)c1ccccc1 (stereo not drawn),-1,1,-1,-1,1
Cc1cc(OCC(=O)NC(C)(C)C)ccc1Cl,-1,12*,0,1,1
COCCCN1C(=O)[C@H](CC(=O)NCc2cccc(C(F)(F)F)c2)[C@]2(C(=O)OC)CCCCC=C12,-1,0,-3,-2,-1
O=C(CCc1nc2ccccc2s1)Nc1ccccc1,-1,-1,2,-1,-1
C[C@@H]1CN([C@@H](C)CO)C(=O)c2cc(Br)cnc2O[C@@H]1CN(C)Cc1ccccn1,-1,0,-4,1,0
Cc1cc(-c2c(C)[nH]n(-c3ccccc3)c2=O)n[nH]1,0,8,-2,5.8*,1
O=C(Nc1nnc(-c2ccco2)o1)C1CC1,-1,0,-4,6.4*,0
O=C(N=C1N(Cc2ccccc2)[C@@H](Cc2ccccc2)[C@]2(C=C3CCCCC3n3c(=O)n(-c4ccccc4)c(=O)n32)N1C(=O)OCc1ccccc1)c1ccccc1 (stereo partly drawn),-1,1,1,-1,0
c1ccc(N2[C@@H]3c4ccccc4C[C@H]2c2ccccc23)cc1,0,-1,-5,0,0
c1ccc(-c2ncc(-c3ccn[nH]3)s2)cc1,2.0*,22*,5,5,5.4*
O=C(NCc1ccccn1)c1ccc(NC(=O)c2ccco2)cc1,1.3*,-1,2,-2,1
SMILES,ssDAF-12 act,hgDAF12 agonist,SMARCA2 activ,hcDAF-12 act,DAX1 inh
CCCCOc1ccc(-c2csc(N)n2)cc1[N+](=O)[O-],0,11*,-2,2,2
COc1ccc(-c2cc(-c3cc(F)ccc3O)[nH]n2)cc1OC,0,10,1,2,2
Cc1ccc2oc(-c3cccc(NC(=O)C4CCCO4)c3)nc2c1 (stereo not drawn),0,4,1,4,1
CSc1ncccc1C(=O)OCC(=O)c1cc(C)n(C)c1C,1,4,0,6.4*,2
CCOC(=O)[C@]12CCCC=C1N(CCC1=CCCCC1)C(=O)[C@H](CC(=O)NCc1ccc(OC)c(OC)c1)C2,-1,-2,-6,-2,-1
O=C(Nc1ccc2c(c1)OCCO2)c1ccc(Cl)c([N+](=O)[O-])c1,-1,13*,6,3,1
COc1ccc(CNc2ccc([N+](=O)[O-])cn2)cc1,0,12*,4,0,0
Clc1cccc(Cl)c1Cn1ccc(C2CC2)n1,-1,9,7.9*,1,3
Cc1ccnc(SCC(=O)c2cccs2)n1,-1,7,4,1,1
CCC(=O)N[C@@H]1C[C@@H]2O[C@@H](CO)CC[C@@H]2O[C@@H]1CCc1ccc(-c2cccc(OC)c2)cc1,-2,-4,-3,-1,-1
Cc1cc(NC(=O)C(C)SCC(=O)Nc2nnc(CC(C)C)s2)no1 (stereo not drawn),-1,1,-3,-1,3.6*
O=C(CN(Cc1ccccc1)C(=O)c1csnn1)NCc1ccc2c(c1)OCO2,1,3,2,5.8*,0
O=C(Cc1ccc2c(c1)CCCC2)Nc1ccc2ccccc2c1,1,4,3,5.7*,2
Cc1cc(C)c(C2C(C#N)=C(N)Oc3n[nH]c(C)c32)cc1CN1CCCC1 (stereo not drawn),-1,3,7.9*,0,-1
Clc1ccc(OCCCN2CCCC2)cc1Cl,-1,2,7.8*,4,0
Cc1ccc(NC(=O)CSc2nccn2C)cc1F,0,3,2,2,4.4*
Cn1cc(Cl)c(C(=O)Nc2nc3ccc(Cl)cc3s2)n1,-1,5,3,1,2
COC(=O)c1ccc(C)c(NC(=O)CN(c2cc(OC)ccc2OC)S(C)(=O)=O)c1,-1,4,1,-1,4.2*
CCCC1CCC2(CC1)CCC2OC(=O)Nc1ccccc1OC (stereo not drawn),-1,-1,.,-1,.
COC(=O)c1ccc(OCC(=O)N2CCCc3ccccc32)cc1,-1,2,-3,0,0
c1ccc2c(c1)CCc1c(-c3ccncc3)n[nH]c1-2,1.6*,1,1,4,-3
COc1ccc(-c2cc(C(=O)N/N=C/C(C)=C\c3ccco3)[nH]n2)cc1,0,0,-4,3,0

# From PubChem BioAssay
